Test in all cases: NCI-60 one-dose screen, 48 h (100 = growth as untreated, 0 = no growth, -100 = all killed)
Conditions in all cases: 10 µM

The test system of assay [1] is HCT-15 colon.
The subject of assay [2] is HT29 colon.
The test system of assay [3] is SNB-75 CNS.
The subject of assay [4] is SNB-19 CNS.
The test system of assay [5] is U251 CNS.
Assay [6] deals with PC-3 prostate.
Assay [7] has as its system SK-MEL-5 melanoma.
For assay [8], the system named is UACC-62 melanoma.
Assay [9] has as its system LOX IMVI melanoma.
Assay [10] relates to SK-MEL-28 melanoma.
Assay [11] relates to SK-MEL-2 melanoma.
The test system of assay [12] is EKVX NSCLC.
Assay [13] has as its system SN12C renal.
The test system of assay [14] is UO-31 renal.
Assay [15] deals with TK-10 renal.
Assay [16] concerns ACHN renal.
For assay [17], the system named is CAKI-1 renal.
Assay [18] concerns A498 renal.
The test system of assay [19] is CCRF-CEM leukemia.

Compounds without any hit were thinned out: in the full panel of roughly 83,000, 20% have a hit.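 96-well plates, one dose, 48 hours. Percent growth reported; active if below 10.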 Values without a mark were called inactive. The source made the active and inactive calls.

`O=C(COc1ccc(NC(=O)Nc2ccc(Cl)cc2)cc1)N=Nc1c(O)[nH]c2ccc([N+](=O)[O-])cc12`: the growth in [1] was 94.1%; in [2], 34.8%; in assay [3] it was 29.9%; in [4], 19.1%; in assay [5], -67.6% (active); in assay [6] it was 46.8%. Besides, the growth in [7] was 63.1%; in assay [8], 11.3%; in assay [9] it was 13.9%; in [10], -4.38% (active); in [11], -15.7% (active); in assay [12], 88.3%. Further, the growth in assay [13] was 32.3%; in assay [14] it was 77.2%; in [15] it was 101%; in assay [16], 93.4%; in [17] it was 96.3%; in assay [18] it was 119%. For the same compound, the growth in assay [19] is -36.9% (active).
With `Cc1cc(C)nc(SCC(=O)Nc2ccc(S(N)(=O)=O)cc2)n1`, the growth in assay [1] is 104%; in assay [2] it was 118%; in [3] it was 127%; in [4] it was 94.1%; in assay [5] it was 101%; in assay [6], 98.2%. The growth was 97.2% in [7]; 96.7% in assay [8]; 96.7% in assay [9]; 110% in assay [10]; 103% in assay [11]; 99.8% in assay [12]. The growth in assay [13] is 105%; in assay [14] it was 87.1%; in assay [15], 102%; in [16], 101%; in assay [17] it was 96.5%; in assay [18], 123%. Also, the growth in assay [19] was 97.1%.
On to `C#CCNC(=O)[C@]12CCC(C)(C)C[C@H]1C1=CC[C@@H]3[C@@](C)(CCC#N)[C@H](C(=C)C)CC[C@@]3(C)[C@]1(C)CC2`, for which the growth in assay [1] is 33.2%; in assay [2] it was 48.9%; in [3] it was 82.5%; in [4], 64.3%; in assay [5], 54.6%; in assay [6], 26.3%. Moreover, the growth in assay [7] was 42.7%; in assay [8], 52.1%; in [9] it was -53.1% (active); in [10], 74.6%; in [11] it was 57.2%; in assay [12], 57.8%. Moreover, the growth was 68.7% in assay [13]; 36.6% in assay [14]; 71.5% in [15]; 60.2% in assay [16]; 40.3% in assay [17]; 129% in assay [18]. Further, in [19], the growth was 26.2%.
For `O=C(c1ccc(Cl)cc1)C1[C@H](c2ccc(Br)cc2)[C@@H](c2ccccc2)NC12C(=O)Nc1ccccc12` (some centres not stated), the growth in assay [1] was -2.63% (active); in assay [2] it was -52.2% (active); in assay [3], 15%; in assay [4], 15.9%; in assay [5] it was -6.22% (active); in assay [6] it was 5.16% (active). Moreover, the growth in [7] is -23.2% (active); in assay [8] it was -60.6% (active); in assay [9], -100% (active); in assay [10] it was -32.7% (active); in assay [11] it was -62.7% (active); in assay [12], 4.42% (active). Further, the growth in assay [13] was -78.1% (active); in assay [14], 2.46% (active); in [15] it was 14.5%; in assay [16], -5.73% (active); in [17], 0.681% (active); in assay [18], -23.5% (active). In [19], the growth is -0.656% (active).
For the compound `N#Cc1c(-c2ccc(F)cc2)nc(SCc2ccc([N+](=O)[O-])cc2)nc1N1CCOCC1`, the growth in assay [1] was 72.8%; in [2] it was 86.6%; in [3], 7.62% (active); in assay [4] it was 46%; in [5], 55.3%; in assay [6], 59.1%. Also, the growth is 61.9% in [7]; 62.7% in assay [8]; 84.7% in assay [9]; 82.1% in [10]; 87.4% in assay [11]; 39.3% in [12]. The growth was 74.6% in assay [13]; 50.9% in assay [14]; 84.2% in assay [15]; 51% in assay [16]; 35.9% in [17]; 64.4% in assay [18]. Also, the growth in assay [19] was 77.2%.
With `N#Cc1ccc(-c2nn(-c3ccc(C(=O)O)cc3)cc2CNc2cc(Cl)cc(C(F)(F)F)c2)cc1`, the growth in [1] was 7.93% (active); in assay [2], 18.8%; in [3], 31%; in assay [4] it was 20.9%; in assay [5], 18.5%; in [6], 14.1%. Besides, the growth in assay [7] is -64.1% (active); in assay [8] it was -48.8% (active); in assay [9], -24% (active); in [10], 12.2%; in assay [11], 8.11% (active); in [12], 22.8%. Further, the growth is 18.4% in [13]; 25% in assay [14]; 63.5% in assay [15]; 17.3% in assay [16]; 20.8% in assay [17]; 39.8% in [18]. In [19], the growth is 5.2% (active).
Regarding `CN1CCN(Cc2ccc(NC(=O)c3cncc(C#Cc4cnc5ccc(N[C@H]6CCOC6)nn45)c3)cc2C(F)(F)F)CC1`, the growth in assay [1] is -84.3% (active); in assay [2], -33.2% (active); in [3], -98% (active); in assay [4], -98.8% (active); in assay [5], -79.7% (active); in assay [6], -20.7% (active). The growth is -100% (active) in assay [7]; -93.3% (active) in assay [8]; -99.1% (active) in [9]; -92.8% (active) in assay [10]; -94.3% (active) in assay [11]; -99.4% (active) in assay [12]. For the same compound, the growth is -93.1% (active) in assay [13]; -95.6% (active) in assay [14]; -69.8% (active) in assay [15]; -100% (active) in [16]; -96.7% (active) in [17]; -94.7% (active) in assay [18]. Also, the growth in assay [19] is -2.23% (active).
`CN(C)CCNC(=O)OCCCCOc1cc(O)c2c(=O)cc(-c3ccccc3)oc2c1`: the growth in assay [1] is -51.8% (active); in assay [2] it was -54.4% (active); in assay [3], 103%; in assay [4], -32.7% (active); in assay [5] it was -64.1% (active); in [6], 10.3%. The growth in assay [7] is -100% (active); in assay [8], -88.4% (active); in assay [9], -100% (active); in assay [10] it was -91.5% (active); in assay [11] it was -59.7% (active); in assay [12], 11.7%. Besides, the growth is -9.43% (active) in assay [13]; -91.2% (active) in [14]; 0.634% (active) in [15]; -97.5% (active) in assay [16]; -39.1% (active) in [17]; -76.4% (active) in assay [18]. In addition, the growth in assay [19] is -5.67% (active).

The values are drawn from PubChem BioAssay (NCI).
